# ± gives the standard deviation of the averaged measurements. In all, about 25,000 sequences were measured (“ln(normalized median fluorescence intensity)”: median about 10, highest 2% from about 12 on). The entries come from a sample that favours the highest values as a whole.
# System: PfAP2-G AP2 domain (GST-tagged)
# Experiment: gcPBM binding intensity (ln(normalized median fluorescence intensity)); higher = stronger DNA binding
# Procedure, shortened: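 Binding intensity values are the highest Masliner-normalised natural-log median intensity among replicate spots of either probe orientation. The binding step lasted 1 h in 1× PBS with 1% milk, 0.2 mg/ml BSA, 0.5% salmon testes DNA and 0.03% Triton X-100, using GST-tagged P. falciparum DNA-binding domains expressed in E. coli on an Agilent 4 × 180k array of primer-extended double-stranded 36-bp intergenic genomic probes plus negative controls. Alexa488 anti-GST antibody and a 488 nm scan detected bound protein.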
row,Sequence,gcPBM binding intensity (ln)
1,TTATAATATATATGTAGTACTGTTTTTTTCTATTTT [XGTACX_site7749],11 ± 0.63
2,AAAGTAAAAACACATACATGCATATACACATATAAC [TGCATGCA_site341],9.9 ± 0.12
3,TATATTTATACAATATGTACATATTATATATATATA [XGTACX_site3098],11 ± 0.59
4,TTTATTTTTCATTGGGGTACACAAGTTTATTTTTGA [XGTACX_site4262],11.7 ± 0.86
5,TTTTTTTTGTGTATTTGTACATAATATATATATATA [XGTACX_site7092],10.9 ± 0.49
6,TTGCATTAATTTATGTGTACATATAAATTTTTATTT [XGTACX_site3060],11.6 ± 0.88
7,CAAGGAACCAGACACACACACATAAATGTATATATA [CACACA_site752],10.1 ± 0.18
8,ACATATTTTATTTTTTGTACACATATATTATTTTTT [XGTACX_site6528],11.3 ± 0.66
9,GGCAAATTTATTATACCCACATACATACATACATAC [XGTACX_negctrl_site186],10.8 ± 0.62
10,TTTTTTGCTAAGTGTACACAAATGTTTATTAATTTA [CACACA_site5859],11.7 ± 1
11,ATGTTCTTATTATTGGTGCAAGAATACACAAGAAAA,10.4 ± 0.45
12,AAAGAAAATAGGTGTACACATAATAAATACAGCTAT [CACACA_site5917],11.7 ± 1.1
13,ACTTGTAAGAAACACACACACACACCCATATATATA [CACACA_site796],10.2 ± 0.14
14,TGTTATATTTGTGCGTGTACACATTTGAAAAAATAT [XGTACX_site3796],11.8 ± 1.1
15,AAGTTTTATTTAAATTGTACTAAAATTTTTATATTA [XGTACX_site7065],11 ± 0.69
16,TATATATATATAATGTGTACACAAATATATATTATA [XGTACX_site8786],11.7 ± 1.1
17,TAAAATATAAGACACACACACATATATTTATATATC [CACACA_site6248],9.96 ± 0.099
18,TTATTTCTACCTTTTTGTACACATTATTATGAAACC [XGTACX_site5325],11.3 ± 0.81
19,AAATTAAAATATAATACACACATAAAAAAAAAAAAA [CACACA_site4183],9.82 ± 0.38

row,Sequence,gcPBM binding intensity (ln)
1,GTATATGAATGTTCATGTACATAATAAAATATATAA [XGTACX_site250],11 ± 0.56
2,GGTTCATTAAAGTGTACACATAAATACCGTAACATT [CACACA_site6002],11.9 ± 1
3,AGTTTAAATTAAATTACACACTACGAATAATATATT [CACACA_site7811],9.895 ± 0.007
4,ATTTTTCTAAAATACTGTACAAAGGTGCATAAAAAG [XGTACX_site4425],11 ± 0.64
5,TTTATTTATTACTAAAGTACTAAATCATATTATTAT [XGTACX_site2574],10.6 ± 0.54
6,GCTATTTATTTATATTGTACTTTTTTTTTTTTTTTT [XGTACX_site3624],11.7 ± 1.1
7,ATATAATAGAAGTGTACACACATATTTATGTCTGTA [CACACA_site3121],11.5 ± 0.74
8,AAAATTTAAATAGGAAGTACGTTCACTAAGAAAATA [XGTACX_site6546],11 ± 0.57
9,AGATAAAATATATACACACACATAAATACGTACAAA [CACACA_site1086],11.8 ± 1
10,TTTTTTTTTTTTTTGTGTACATATAATGCACATTAT [XGTACX_site6505],11.4 ± 1
11,AATGTACACGCACCCACACACAAACAAATATAAATA [CACACA_site7319],11.4 ± 1
12,ATATAATGAAGTGAATGTACATATAAAATGTAAAAA [XGTACX_site8052],11.1 ± 0.43
13,ATTTATATATTTATACGTACTTATATATTGTTACAT [XGTACX_site6254],11.2 ± 0.73
14,AACATATACACGAACACACACACATATAAATAAATA [CACACA_site6380],10.3 ± 0.37
15,ATATATTGAACATATTGTACATTTTGTTAATATTTT [XGTACX_site7622],10.7 ± 0.43
16,TCGTATTTAAAATGTAGTACATAATTTGAAAAATAA [XGTACX_site5832],11.6 ± 0.83
17,CTTAGGTGTTCATAGAGTACAAATAAAAAAATAAGA [XGTACX_site2294],11.3 ± 0.95
18,ATTTTATCTTTAAACTGTACGTATTAATATGTAGAA [XGTACX_site3077],11.7 ± 1.1
19,ATACACATAACATATATATATATATATATATATATC [CACACA_negctrl_site278],9.73 ± 0.057

row,Sequence,gcPBM binding intensity (ln)
1,ACATTAAAAAAAAAATGTACATAAATATTTTTCCTT [XGTACX_site4361],11.1 ± 0.59
2,TTCATTAATGTGTAATGTACTTGTAATATGGGATTA [XGTACX_site3903],11.1 ± 0.82
3,TAATTGTACGCCAATACACACAGAATTAAAATGTAG [CACACA_site4234],11.6 ± 1.1
4,ACCTTAAATAATACATGTACAAAAAAATTTATAATA [XGTACX_site1043],11 ± 0.49
5,TATATTTATAGGTACACACACACATATAAATAAATA [CACACA_site6345],11.3 ± 0.98
6,TAAATAAAAATACAGTGTACTTTTTTCTATTTAAAA [XGTACX_site3288],11.7 ± 1.2
7,TATGTATTCATATGTTGTACATTATATATAATAAGT [XGTACX_site6589],11.2 ± 0.79
8,TAAAAATAATATATTTGTACATATGTGTATACATAA [XGTACX_site741],10.7 ± 0.38
9,ATTTTTTTTTTTTATAGTGGATCCACATTTGCCATT [CACACA_negctrl_site1284],10.3 ± 0.36
10,TTTAATAATTATTAAAGTACAAAATAAATATTGAAT [XGTACX_site7538],11 ± 0.62
11,AATAAATATTCATTTTGTACATATTTTTCGTATATG [XGTACX_site6104],10.9 ± 0.57
12,TATATATATATGTGTACACAAAAAATATTATATTAT [CACACA_site5505],11.9 ± 0.93
13,TATTTGTTTTTATATAGTACATAAATATATATATAT [XGTACX_site7834],10.9 ± 0.61
14,ATATAGAACACCTGTGCATGCAAGTGCTAAAAAATT [TGCATGCA_site213],10.2 ± 0.2
15,TTGTATTAAAATCAAGTGCATATAATTTAAGTTCAT [GTGCAC_site9495],10 ± 0.16
16,AGGAAAAAAAAAATGACACACATATTTGAATTAAAA [CACACA_site1352],9.965 ± 0.007
17,TTTATATGTATGAAGTGTACACATATATTGTATTTT [XGTACX_site5731],11.6 ± 0.82
18,TCATTTTAAGGAAAAAGTACAAAATAATATGTTCCT [XGTACX_site1903],11 ± 0.65
19,ATATATATATAAAGGAGTACATACATTAAAAAAAAA [XGTACX_site1095],11.7 ± 1
